“And” between values parts separate entries of the source, which are not always exact repeats. Equal values may be shown once. Results filed as inconclusive are left out. The source made the active and inactive calls. Unless noted, calls follow the shape of the dose curve; as a rule, active = well fitted curve in the direction sought with a large enough effect; inconclusive = small, poorly fitted or top-dose-only effect, or another doubt; inactive = no such curve, though single readings can be large; an effect the other way counts as inactive or inconclusive.
Experiments:
[1] = qHTS assay for small molecule disruptors of the mitochondrial membrane potential - 1 hr assay (AID 651754; calls by dose curve; also: % is scaled to controls: 0 for no effect and ±100 for the full control effect; nearly all actives have a fitted effect of over 35% in size)
Outline: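 Loss of mitochondrial potential shifts the cationic dye from red mitochondrial aggregates to green cytoplasmic monomers. Cells (HepG2) are treated with compound for 1 hr before a 30 min dye incubation at 37C.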

[2] = qHTS assay for small molecule disruptors of the mitochondrial membrane potential - 5 hr assay (AID 651755; calls by dose curve; also: % is scaled to controls: 0 for no effect and ±100 for the full control effect; nearly all actives have a fitted effect of over 40% in size)
Outline: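 Seed HepG2 overnight, add compound, incubate 5 hr at 37C and 5% CO2, stain 30 min with Mito-MPS, then measure monomer (490/535 nm) and aggregate (540/590 nm) fluorescence.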

[3] = molecular target: Tumor necrosis factor (Homo sapiens) (UniProt P01375); experiment: qHTS assay to identify small molecules that stimulate Tumor Necrosis Factor-alpha (TNF-alpha) secretion (AID 651757; active = well fitted curve in the direction sought with a large enough effect in the signal ratio; the % refers to the signal ratio; also: 0% is about no effect)
Outline: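 Human monocytic THP-1 cells are plated, treated with compound and held at 37 C for 17 hrs. Labeled anti-TNF-alpha antibody mixture is then added; after 3 hr at room temperature, TR-FRET signal reports secreted TNF-alpha.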

[4] = qHTS assay to identify small molecules that stimulate interleukin-8 (IL-8) secretion (AID 651758; active = well fitted activation curve with a large enough effect in the signal ratio; the % refers to the signal ratio; also: 0% is about no effect)
Outline: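 Quantitative HTS in THP-1 monocytic cells at 2000 cells per well, with 16 hrs compound incubation at 37 C. IL-8 in the medium was then quantified by HTRF immunoassay, read after 1-3 hrs at room temperature.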

[5] = qHTS assay for environmental chemicals that activate the Aryl hydrocarbon Receptor (AhR) signaling pathway (AID 651777); settings: 1A2-DRE human hepatoma cells, luciferase, 24 h; activation: active compounds read high; also: % of control where 0% means no effect; nearly all actives have a fitted effect of over 15% in size
Outline: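 Luminescence read-out: One-Glo added for 30 min at RT after 24 hr compound treatment (37 C, 5% CO2) of human hepatoma cells expressing a DRE/CYP1A2 promoter–luciferase reporter; increased signal indicates AhR activation.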

[6] = molecular target: Peroxisome proliferator-activated receptor alpha (Homo sapiens) (UniProt Q07869); experiment: qHTS assay for small molecule agonists of the peroxisome proliferator-activated receptor alpha (PPARalpha) signaling pathway (AID 651778); settings: PathHunter PPARalpha complementation, chemiluminescence, 6 h; active compounds read high; also: % of control where 0% means no effect
Outline: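 Cells plated at 2,000/well and held overnight at 37 C, 5% CO2, then compound added by pin tool for 6 hr; after PathHunter detection reagent and 60 min at room temperature, chemiluminescence from enzyme complementation was read.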

[7] = molecular target: Nuclear receptor ROR-gamma (Homo sapiens) (UniProt P51449); experiment: qHTS assay for small molecule antagonists of the retinoid-related orphan receptor gamma (ROR-gamma) signaling pathway (AID 651802);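 also: CHO cells with doxycycline-induced ROR-gamma expression; series mostly up to about 92 µM; % is scaled to controls: 0 for no effect and ±100 for the full control effect; nearly all actives have a fitted effect of over 60% in size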
Outline: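 Steps: cells dispensed; compound or DMSO transferred by pin tool; doxycycline added to induce the ROR response element-driven luciferase; plates held 16hr at 37C; ONE-Glo added and luminescence measured.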

[8] = qHTS assay for small molecule agonists of the antioxidant response element (ARE) signaling pathway measured by Nrf2-dependant transcriptional activity (AID 720636; active = well fitted curve in the direction sought with a large enough effect in the repeat runs; an effect the other way counts as inactive or inconclusive;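 also: HepG2 cells with an ARE-driven luciferase reporter; % of control where 0% means no effect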)
Outline: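 HepG2 ARE-luc reporter line, 1% dialyzed FBS; 6 hr attachment at 37 C, compound pinned in, 16 hr at 37 C/5% CO2; ONE-Glo, 30 min RT, luminescence read.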

[9] = qHTS assay for small molecule agonists of the antioxidant response element (ARE) signaling pathway measured by Nrf2-dependant transcriptional activity - cell viability counter screen (AID 720653; active = well fitted curve in the direction sought with a large enough effect in the repeat runs; an effect the other way counts as inactive or inconclusive; also: % is scaled to controls: 0 for no effect and ±100 for the full control effect); settings: ARE-bla HepG2 viability, CellTiter-Glo ATP luminescence, 16 h; active compounds read low
Outline: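 ARE-bla HepG2 cells (2,000/well) rested 5 hrs at 37C/5% CO2, then exposed to compounds in DMSO for 16 hrs. Viability was read in the same wells as intracellular ATP by luminescence, 30 min at room temperature after reagent addition.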

[10] = qHTS assay for cell viability of HEK293 cells (AID 743288); settings: ATP luminescence (CellTiter-Glo), 18 h, active compounds read low; also: % is scaled to controls: 0 for no effect and ±100 for the full control effect; nearly all actives have a fitted effect of over 50% in size
Outline: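 Viable-cell counts were inferred from luciferase-based ATP content in HEK293 cells seeded at 2,000/well, pre-incubated ≥5 h, then dosed with DMSO-solubilised compounds for 18 h at 37 C.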

[11] = qHTS assay for cell viability of the p53RE-bla HCT-116 cell line (AID 743292); also: % is scaled to controls: 0 for no effect and ±100 for the full control effect; nearly all actives have a fitted effect of over 55% in size
Outline: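 Luminescent ATP quantitation (CellTiter-Glo) served as the viability read-out; reagent was added after 16 h compound exposure at 37 C and read after 30 min at room temperature. Cells: p53RE-bla HCT-116, 4,000 per well.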

[12] = molecular target: Nuclear receptor subfamily 1 group I member 2 (Rattus norvegicus) (UniProt Q9R1A7); experiment: qHTS assay for small molecule activators of the rat pregnane X receptor (rPXR) signaling pathway (AID 651751; call rule not given here; also: 0% is about no effect); settings: rPXR reporter cells, luciferase (One-Glo), 24 h
[13] = qHTS assay for small molecule activators of the human pregnane X receptor (PXR) signaling pathway (AID 720659; call rule not given here; also: 0% is about no effect)
[14] = qHTS assay for small molecule antagonists of the retinoid-related orphan receptor gamma (ROR-gamma) signaling pathway - cell viability counter screen (AID 720652; active = well fitted curve in the direction sought with a large enough effect in the repeat runs; an effect the other way counts as inactive or inconclusive;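 also: CHO reporter cells with doxycycline-induced ROR-gamma expression; series mostly up to about 92 µM; compound exposure lasted 16 hr before ATP read; % is scaled to controls: 0 for no effect and ±100 for the full control effect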)
Outline: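 Steps: seed CHO cells bearing TET-inducible ROR and ROR response element-luciferase; rest 5 hr at 37 C; add compound, then doxycycline; incubate 16 hr; add CellTiter-Glo and read luminescence as ATP-based viability.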

Nuclear receptor ROR-gamma (Homo sapiens), sequence (P51449 whole entry, looked up): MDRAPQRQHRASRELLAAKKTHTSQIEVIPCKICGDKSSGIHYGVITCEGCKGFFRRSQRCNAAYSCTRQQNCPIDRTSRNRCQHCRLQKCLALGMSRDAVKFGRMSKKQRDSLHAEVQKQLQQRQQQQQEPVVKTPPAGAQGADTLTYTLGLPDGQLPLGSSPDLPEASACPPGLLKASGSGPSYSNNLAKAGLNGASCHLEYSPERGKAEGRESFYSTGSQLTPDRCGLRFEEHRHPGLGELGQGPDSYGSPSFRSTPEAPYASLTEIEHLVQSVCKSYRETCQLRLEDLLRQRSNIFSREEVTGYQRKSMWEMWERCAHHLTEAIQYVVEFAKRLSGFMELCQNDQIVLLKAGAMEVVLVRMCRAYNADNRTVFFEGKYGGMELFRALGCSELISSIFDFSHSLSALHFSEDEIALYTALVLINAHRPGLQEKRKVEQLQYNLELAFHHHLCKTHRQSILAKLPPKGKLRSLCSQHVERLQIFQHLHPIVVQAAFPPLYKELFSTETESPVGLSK
Tumor necrosis factor (Homo sapiens), sequence (P01375 whole entry, looked up): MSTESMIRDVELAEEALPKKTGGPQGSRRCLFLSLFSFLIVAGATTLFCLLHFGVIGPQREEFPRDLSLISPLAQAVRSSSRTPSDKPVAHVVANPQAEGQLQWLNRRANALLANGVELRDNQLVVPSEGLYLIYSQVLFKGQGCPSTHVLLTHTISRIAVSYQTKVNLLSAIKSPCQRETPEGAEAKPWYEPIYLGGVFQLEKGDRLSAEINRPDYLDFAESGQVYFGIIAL
Nuclear receptor subfamily 1 group I member 2 (Rattus norvegicus), sequence (Q9R1A7 whole entry, looked up): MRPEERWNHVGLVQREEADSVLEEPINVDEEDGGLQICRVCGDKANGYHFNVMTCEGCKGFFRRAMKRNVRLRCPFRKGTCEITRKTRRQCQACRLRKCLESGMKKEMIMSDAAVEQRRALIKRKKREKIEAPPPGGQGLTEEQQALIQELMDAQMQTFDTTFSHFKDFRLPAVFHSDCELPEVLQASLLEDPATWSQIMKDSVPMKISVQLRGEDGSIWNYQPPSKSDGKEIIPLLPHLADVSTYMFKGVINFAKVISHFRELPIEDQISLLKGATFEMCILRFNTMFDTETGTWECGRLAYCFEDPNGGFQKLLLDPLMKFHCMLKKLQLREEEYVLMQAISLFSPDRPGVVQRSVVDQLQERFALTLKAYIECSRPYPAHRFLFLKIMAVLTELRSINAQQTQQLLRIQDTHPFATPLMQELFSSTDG
Peroxisome proliferator-activated receptor alpha (Homo sapiens), sequence (Q07869 whole entry, looked up): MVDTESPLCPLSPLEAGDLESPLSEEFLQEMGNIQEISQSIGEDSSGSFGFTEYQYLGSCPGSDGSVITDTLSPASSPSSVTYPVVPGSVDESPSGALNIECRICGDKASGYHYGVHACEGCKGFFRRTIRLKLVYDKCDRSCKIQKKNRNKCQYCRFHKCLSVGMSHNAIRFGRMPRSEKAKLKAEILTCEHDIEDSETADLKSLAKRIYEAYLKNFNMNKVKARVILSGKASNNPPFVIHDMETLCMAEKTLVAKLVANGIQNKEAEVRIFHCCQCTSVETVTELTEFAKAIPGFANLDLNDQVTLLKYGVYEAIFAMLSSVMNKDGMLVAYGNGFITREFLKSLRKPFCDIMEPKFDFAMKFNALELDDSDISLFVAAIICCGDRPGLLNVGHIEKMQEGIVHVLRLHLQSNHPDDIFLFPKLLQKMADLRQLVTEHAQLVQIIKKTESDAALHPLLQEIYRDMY

NC(=O)/N=N/C(N)=O
inactive: Potency [1] | Potency [2] | Potency [3] | Potency [4] | activation [5] -0.307% | max response [6] -8.1% | Potency [7] | outcome [8] | max response [9] 19.2% | max response [10] 1.54% | Potency [11] | max response [12] -0.787% | outcome [13]

Cc1ccc(N(C)C)cc1
inactive: Potency [1] | Potency [2] | Potency [3] | Potency [4] | activation [5] 6.07% | max response [6] 2.84% | outcome [8] | Potency [14] | max response [10] -14.6% | Potency [11] | max response [12] 1.14% | outcome [13]

O=C1CCCCC1
inactive: Potency [1] | Potency [2] | Potency [3] | Potency [4] | activation [5] -0.681% | max response [6] -2.26% | Potency [7] | Potency [14] | max response [9] 5.45% | max response [10] -3.35% | Potency [11] | max response [12] 2.79% | outcome [13]

OC/C(Br)=C(\Br)CO
inactive: Potency [1] | Potency [2] | Potency [3] | Potency [4] | activation [5] -1.6% | max response [6] -6.37% | Potency [7] | outcome [8] | max response [9] 1.49% | max response [10] 0.0424% | Potency [11] | max response [12] 0.247% | outcome [13]

NC(=O)NC(N)=O
inactive: Potency [1] | Potency [2] | Potency [3] | activation [5] 2.56% | max response [6] -2.74% | Potency [7] | outcome [8] | Potency [14] | max response [9] -4.93% | max response [12] -0.329% | outcome [13]

CC(C)=CCC/C(C)=C/C=O
inactive: Potency [1] | Potency [2] | Potency [3] | Potency [4] | activation [5] 1.06% and -1.3% | max response [6] -4.87% and -0.301% | Potency [7] | outcome [8] | max response [9] -2.99% and -11.3% | max response [10] -7.6% and -9.91% | Potency [11] | max response [12] -5.36% and -0.0145% | outcome [13]

Cc1cc(C)c(N)cc1C
inactive: Potency [1] | Potency [2] | Potency [3] | Potency [4] | activation [5] 1.62% | max response [6] -4.75% | outcome [8] | max response [9] 7.8% | max response [10] -5.87% | Potency [11] | max response [12] 3.48% | outcome [13]

C=Cc1ccc(C=C)cc1
inactive: Potency [1] | Potency [2] | Potency [3] | Potency [4] | activation [5] 7.35% | Potency [7] | outcome [8] | Potency [14] | max response [9] -7.35% | max response [10] -2.33% | Potency [11] | max response [12] -2.76% | outcome [13]

CCCOCC(C)OCC(C)O (configuration not stated)
inactive: Potency [1] | Potency [2] | Potency [3] | Potency [4] | activation [5] -2.16% | Potency [7] | max response [9] -10.5% | max response [10] -8.35% | Potency [11] | max response [12] -1.49% | outcome [13]

c1ccsc1
inactive: Potency [1] | Potency [2] | Potency [3] | Potency [4] | activation [5] -0.706% | Potency [7] | Potency [14] | max response [10] 6.51% | Potency [11] | max response [12] -1.04% | outcome [13]

CC(=O)c1nccs1
inactive: Potency [1] | Potency [2] | Potency [3] | Potency [4] | Potency [7] | outcome [8] | Potency [14] | max response [9] 25.7% | max response [10] -7.91% | Potency [11] | max response [12] 8.24% | outcome [13]

CO[Si](CCCNCCC[Si](OC)(OC)OC)(OC)OC
inactive: Potency [1] | Potency [2] | Potency [3] | Potency [4] | activation [5] -0.757% | max response [6] -5.87% | Potency [7] | outcome [8] | max response [9] -1.66% | max response [10] 5.64% | Potency [11] | max response [12] 4.59% | outcome [13]

CC/C(C)=N/O
inactive: Potency [1] | Potency [2] | Potency [3] | Potency [4] | max response [6] 1.72% | Potency [7] | outcome [8] | Potency [14] | max response [10] 6.15% | max response [12] 5.17% | outcome [13]

CC(CCl)OC(C)CCl (configuration not stated)
inactive: Potency [1] | Potency [2] | Potency [3] | Potency [4] | max response [6] 4.09% | outcome [8] | Potency [14] | max response [9] 6.29% | max response [10] -14.3% | Potency [11] | max response [12] 2.99% | outcome [13]

O=Cc1ccc(Cl)cc1
inactive: Potency [1] | Potency [2] | Potency [3] | Potency [4] | max response [6] -4.56% | Potency [7] | max response [9] 7.47% | max response [10] -6.94% | Potency [11] | max response [12] -2.77% | outcome [13]

Cc1ccc(C(=O)O)cc1
inactive: Potency [1] | Potency [2] | Potency [3] | activation [5] -0.0785% | max response [6] 2.54% | Potency [7] | outcome [8] | Potency [14] | max response [9] 8.21% | max response [10] -10.4% | Potency [11] | max response [12] 3.84% | outcome [13]

CCCC(Cl)CCCC(Cl)CCC(Cl)CCC(Cl)CCC(Cl)CCCC(Cl)CCC (configuration not stated)
inactive: Potency [1] | Potency [2] | Potency [3] | activation [5] -0.261% | max response [6] -3.72% | Potency [7] | outcome [8] | Potency [14] | max response [9] -6.05% | max response [10] 8.25% | Potency [11] | max response [12] 2.04% | outcome [13]

Source: PubChem BioAssay (NCATS)
